Assay in all cases: NCI-60 one-dose screen, 48 h (100 = growth as untreated, 0 = no growth, -100 = all killed)
What all share (conditions): 10 µM

Assay [1] concerns NCI-H23 lung.
In assay [2] the test system is NCI-H226 lung.
Assay [3] relates to NCI-H322M lung.
The subject of assay [4] is HOP-62 NSCLC.
Assay [5] has as its system NCI-H522 lung.
Assay [6] relates to A549/ATCC NSCLC.
Assay [7] deals with 786-0 renal.
Assay [8] has as its system COLO 205 colon.
In assay [9] the test system is DU-145 prostate.

The panel holds about 83,000 compounds, 20% with a hit somewhere; the sample as a whole holds those more often.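 The endpoint reported here, percent growth, reads 100 for growth as untreated, 0 for no net growth and -100 for all cells dead.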 A number with no mark means an inactive call. The source made the active and inactive calls. How the source made its calls: active means growth percent below 10; inactive means the rest.

For the compound `CN1CC[C@@H](c2c(O)cc(O)c3c(=O)cc(-c4ccccc4Cl)oc23)[C@@H](O)C1`, the growth is -13.3% (active) in [1]; 11.8% in [2]; 4.68% (active) in assay [3]; 12.1% in assay [4]; -42.6% (active) in [5]; 14.2% in [6]. Besides, the growth in assay [7] is 13%; in assay [8], -51% (active); in assay [9], 1.56% (active).

With `O=C1OCC2=C1C(c1ccc(Cl)c(Cl)c1)c1cc3c(cc1N2CCO)OCCO3` (stereo not drawn), the growth in assay [1] was 32.5%; in [2], 25.4%; in [3], 37.3%; in assay [4] it was 34.1%; in [5], -26.7% (active); in assay [6], 22.6%. Moreover, the growth in [7] is 25.7%; in [8], -11.9% (active); in assay [9], 6.74% (active).

With `Nc1c(C(=O)Nc2ccccc2)sc2nc3c(cc12)C(O)CCC3` (stereo not drawn), the growth in assay [1] is 37.1%; in [2], 74%; in assay [3], 46.1%; in assay [4] it was 24.6%; in assay [5] it was 7.09% (active); in assay [6] it was 29.3%. For the same compound, the figures for the growth in [7], in assay [8] and in assay [9] were 57.6%, -8.22% (active) and 5.47% (active), respectively.

For `Nc1nc(-c2ccccc2Cl)cc(-c2ccc(Cl)cc2Cl)n1`, the growth was 75.4% in assay [1]; 87.7% in [2]; 89.5% in [3]; 76.2% in assay [4]; 68.5% in assay [5]; 52.7% in assay [6]. Besides, the growth was 90.2% in assay [7], 64.9% in assay [8] and 91.4% in [9].

Take `Cn1c(N)c(N=Nc2ccc(S(=O)(=O)Nc3nccs3)cc2)c(=O)n(C)c1=O`: the growth in assay [1] was 94%; in assay [2] it was 104%; in [3] it was 92.9%; in assay [4], 105%; in [5] it was 82.2%; in assay [6] it was 105%. Besides, the values for the growth in assay [7], in assay [8] and in assay [9] were 98.1%, 105% and 106%, respectively.

As to `C=C1c2c(C)nn(-c3ccc(OC)cc3)c2N(C)C23C[C@@H]1C1(C)c4c(C)nn(-c5ccc(OC)cc5)c4N(C)C(C)(C[C@H]12)C3` (stereo partly drawn), the growth was 33.7% in [1]; 48.7% in [2]; 62.4% in assay [3]; 59.9% in assay [4]; 47.4% in assay [5]; 15.4% in assay [6]. Besides, the values for the growth in [7], in assay [8] and in assay [9] were 54.3%, 23.6% and 56.2%, respectively.

Turning to `Cc1cc(C)c(CCc2cc(C)c(C)cc2C)cc1C`, the growth is 98% in [1]; 92.3% in assay [2]; 112% in [3]; 117% in assay [4]; 95.5% in [5]; 99.9% in assay [6]. Besides, the growth in assay [7] is 108%; in assay [8] it was 118%; in assay [9] it was 107%.

For `COc1cc(OC)cc(-c2cncn2-c2ccc(-c3nc4cc(OC)cc(OC)c4s3)cc2)c1`, the growth is 57.5% in assay [1]; 67.7% in assay [2]; 82.8% in assay [3]; 79.7% in assay [4]; 61.3% in assay [5]; 45.4% in assay [6]. For the same compound, the growth in [7] is 66%; in [8], 79.5%; in assay [9], 78.1%.

As for `CC1(O)CCC2CC3OC3(C)CCC3OC3(C)CCC1C2(C)C` (stereo not drawn), the growth in assay [1] is 105%; in assay [2], 108%; in assay [3] it was 114%; in assay [4], 98.8%; in assay [5] it was 98.1%; in assay [7], 99.7%. Also, the growth in [8] is 106%.

With `COc1cccc(C2C3=C(COC3=O)N(CCO)c3cc(OC)ccc32)c1` (stereo not drawn), the growth is 26.3% in [1]; 0.496% (active) in assay [2]; 44% in assay [3]; 30.3% in [4]; -34.8% (active) in assay [5]; 18% in [6]. Besides, the growth is 27.9% in assay [7], -16.4% (active) in assay [8] and -4.6% (active) in [9].

On to `O=C1/C(=C\c2ccc(Br)cc2)CN(C(=O)c2ccccc2F)C/C1=C\c1ccc(Br)cc1`, for which the growth is 23.5% in assay [1]; -30.3% (active) in assay [2]; 60.7% in [3]; -7.85% (active) in assay [4]; -1.44% (active) in [5]; 2.51% (active) in assay [6]. Also, the growth in [7] is -52.4% (active); in [8], 5.27% (active); in [9] it was 6.51% (active).

In the case of `COc1ccc(/C=C/C(=O)Nc2ccc(-c3nc4ccc(F)cc4s3)cc2)cc1`, the growth was 86.3% in [1]; 72.3% in assay [2]; 104% in assay [3]; 109% in assay [4]; 85.5% in [5]; 94% in assay [6]. In addition, the growth in [7] is 80.6%; in [8], 110%; in [9], 118%.

For `CCCN(CCC)CCC(O)c1cc2c(c3ccccc13)CCCC2` (stereo not drawn), the growth was 79.8% in [1]; 81.1% in assay [2]; 99.1% in [3]; 79.4% in [4]; 74.2% in assay [5]; 92.3% in assay [6]. Moreover, the growth in assay [7] is 84.3%; in [8], 77%; in assay [9] it was 106%.

Regarding `Cc1ccc(-c2n[nH]c(=O)c3noc(-c4ccc(C)cc4)c23)cc1`, the growth was 61.8% in [1]; 80.9% in [2]; 49.5% in [3]; 29.2% in [4]; 16.4% in assay [5]; 36.8% in assay [6]. Further, the growth was 48.4% in [7], -25.1% (active) in assay [8] and 25.2% in [9].

As for `CCOC(=O)CNC(=O)CCCCSc1ncnc2nc[nH]c12`, the growth was 113% in assay [1]; 94.5% in assay [2]; 173% in [3]; 96.2% in [4]; 102% in [5]; 109% in assay [6]. In addition, the growth in assay [7] is 97.9%; in [8], 111%; in assay [9], 113%.

(Values after PubChem BioAssay (NCI).)
